Counter-ions that a name gives are not always drawn. ± gives the standard deviation of the averaged measurements. In all, about 1,300 compounds were measured (“normalised cell viability”: median about 1, lowest 2% from about 0.14 on). What follows is part of a selection rich in the lowest values, with near analogues and random picks from the rest.
Test system: V-C8 (BRCA2-deficient hamster cells)
Assay: normalised cell viability (fraction of plate median); higher = more viable cells (less toxic)
Conditions: 5 µM
How it was run: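 Library drugs, held as 10 mM stocks in DMSO, were diluted to 5 μM in 100 μl medium and added to 96-well plates of V-C8 hamster cells, either lacking BRCA2 or with BRCA2 restored, 24 h after seeding. Plates ran for 3 days (screen 1) or 6 days (screen 2), alongside solvent-only wells. Viability came from a resazurin readout, median-plate normalised, as the mean of triplicate wells.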

Compound	normalised cell viability (treatment time: 3 days)	normalised cell viability (treatment time: 6 days)
CC(=O)Nc1ccc(CC(=O)O)cc1 [Actarit]	1.05 ± 0.015	1.03 ± 0.038
CC(C)(C(=O)O)c1ccc(C(O)CCCN2CCC(C(O)(c3ccccc3)c3ccccc3)CC2)cc1 (centres undefined) [Fexofenadine HCl]	1.09 ± 0.02	1.04 ± 0.046
C#C[C@]1(O)CC[C@H]2[C@@H]3CCC4=CCCC[C@@H]4[C@H]3CC[C@@]21C [Lynestrenol]	1.1 ± 0.046	1.12 ± 0.063
COCCOC(=O)C1=C(C)NC(C)=C(C(=O)OC/C=C/c2ccccc2)C1c1cccc([N+](=O)[O-])c1 (centres undefined) [Cilnidipine]	0.98 ± 0.03	1.01 ± 0.015
c1ccc(CNc2ncnc3nc[nH]c23)cc1 [Aminopurine, 6-benzyl]	0.947 ± 0.1	0.94 ± 0.075
Cc1cc(N)c2ccccc2[n+]1CCCCCCCCCC[n+]1c(C)cc(N)c2ccccc21 [Dequalinium dichloride]	0.171 ± 0.0032	0.162 ± 0.013
Cc1cc2cc3c(C)cc(=O)oc3c(C)c2o1 [Trioxsalen]	1.04 ± 0.047	1.07 ± 0.027
CC(=O)O[C@]1(C(C)=O)CC[C@H]2[C@@H]3C=C(Cl)C4=CC(=O)CC[C@]4(C)[C@H]3CC[C@@]21C [Chlormadinone acetate]	0.998 ± 0.06	0.983 ± 0.043
Cc1c(C)c2c(c(C)c1O)CCC(C)(COc1ccc(CC3SC(=O)NC3=O)cc1)O2 (centres undefined) [Troglitazone]	0.68 ± 0.04	0.588 ± 0.04
N#CC(c1ccc(Cl)cc1)c1c(Cl)cc(-n2ncc(=O)[nH]c2=O)cc1Cl (centres undefined) [Diclazuril]	0.905 ± 0.068	0.875 ± 0.068
CC(C)(S)[C@@H](N)C(=O)O [Penicillamine]	0.964 ± 0.074	1.04 ± 0.097
CCN(CCO)CCCC(C)Nc1ccnc2cc(Cl)ccc12 (centres undefined) [Hydroxychloroquine sulfate]	0.365 ± 0.05	0.524 ± 0.048
CC/C(=C(\c1ccccc1)c1ccc(OCCN(C)C)cc1)c1ccccc1 [Tamoxifen citrate]	0.837 ± 0.019	0.767 ± 0.035
OC(CCCN1CCCCC1)(c1ccccc1)c1ccccc1 [Diphenidol hydrochloride]	1.06 ± 0.037	1.05 ± 0.031
CCOC(=O)Nc1ccc2c(c1)N(C(=O)CCN1CCOCC1)c1ccccc1S2 [Moricizine hydrochloride]	1.1 ± 0.13	1.13 ± 0.083
CCOc1ccc2c(c1)C(C)=CC(C)(C)N2 [Ethoxyquin]	0.883 ± 0.014	1.2 ± 0.26
CN(C/C=C/c1ccccc1)Cc1cccc2ccccc12 [Naftifine hydrochloride]	0.199 ± 0.019	0.219 ± 0.0077
CN1CCCN=C1/C=C/c1cccs1 [Pyrantel tartrate]	1.06 ± 0.019	1.02 ± 0.079
CCOc1ccc(Cc2nccc3cc(OCC)c(OCC)cc23)cc1OCC [Ethaverine hydrochloride]	0.625 ± 0.013	0.534 ± 0.022

Compound	normalised cell viability (treatment time: 3 days)	normalised cell viability (treatment time: 6 days)
COC(=O)Nc1nc2cc([S+]([O-])c3ccccc3)ccc2[nH]1 (centres undefined) [Oxfendazol]	0.712 ± 0.076	0.775 ± 0.014
CC(C)NC(=N)NC(=N)Nc1ccc(Cl)cc1 [Proguanil hydrochloride]	0.196 ± 0.012	0.189 ± 0.014
O=C1NCN(c2ccccc2)C12CCN(CCCC(c1ccc(F)cc1)c1ccc(F)cc1)CC2 [Fluspirilen]	0.472 ± 0.045	0.235 ± 0.12
O=C1C=CC(=O)c2c1ccc1c2ccc2ccccc21 [Chrysene-1,4-quinone]	1.02 ± 0.061	1.06 ± 0.12
COc1cc2c(cc1OC)C(=O)C(CC1CCN(Cc3ccccc3)CC1)C2 (centres undefined) [Donepezil hydrochloride]	0.957 ± 0.087	0.983 ± 0.011
N=C(NCCCCCCNC(=N)NC(=N)Nc1ccc(Cl)cc1)NC(=N)Nc1ccc(Cl)cc1 [Chlorhexidine]	0.129 ± 0.0057	0.101 ± 0.0054
CCN(CC)CCc1nc(-c2ccccc2)no1 [Oxalamine citrate salt]	0.986 ± 0.061	0.933 ± 0.14
O=C(O)c1cc(/N=N/c2ccc(S(=O)(=O)Nc3ccccn3)cc2)ccc1O [Sulfasalazine]	1.03 ± 0.056	0.993 ± 0.046
CN(C)CCOC(c1ccccc1)c1ccccc1.Cn1c(=O)c2[nH]c(Cl)nc2n(C)c1=O [Dimenhydrinate]	1.08 ± 0.086	1.04 ± 0.024
COc1ccc2c(c1)C(=O)N(CCc1ccc(S(=O)(=O)NC(=O)NC3CCCCC3)cc1)C(=O)C2(C)C [Gliquidone]	1.05 ± 0.077	1.08 ± 0.049
CC(C)OC(=O)CCC/C=C\C[C@@H]1[C@@H](CC[C@@H](O)CCc2ccccc2)[C@H](O)C[C@@H]1O [Latanoprost]	1.13 ± 0.11	1.05 ± 0.041
Cc1cc(-n2c(=O)[nH]c(=O)n(C)c2=O)ccc1Oc1ccc(SC(F)(F)F)cc1 [Toltrazuril]	1.07 ± 0.044	1 ± 0.073
Cc1oncc1C(=O)Nc1ccc(C(F)(F)F)cc1 [Leflunomide]	0.904 ± 0.065	0.959 ± 0.043
CC(C)(C)NC[C@H](O)COc1nsnc1N1CCOCC1 [Timolol maleate salt]	1.01 ± 0.022	1.07 ± 0.065
Cc1ccc2c(c1)c1c3n2CCNC3CCC1 (centres undefined) [Pirlindole mesylate]	0.904 ± 0.084	0.9725 ± 0.0077
COc1cccc(N(C)C(=S)Oc2ccc3c(c2)CCCC3)n1 [Liranaftate]	0.805 ± 0.038	0.74 ± 0.046
C=CC1=C(C(=O)O)N2C(=O)[C@@H](NC(=O)/C(=N\O)c3csc(N)n3)[C@H]2SC1 [Cefdinir]	1.016 ± 0.0043	1.01 ± 0.06
O=C(Nc1ccc([N+](=O)[O-])cc1Cl)c1cc(Cl)ccc1O [Niclosamide]	0.124 ± 0.0032	0.0967 ± 0.0062
CCCNC(C)C(=O)Nc1c(C)csc1C(=O)OC (centres undefined) [Articaine hydrochloride]	1.03 ± 0.024	1.06 ± 0.084

Compound	normalised cell viability (treatment time: 3 days)	normalised cell viability (treatment time: 6 days)
CN1CCN(c2c(F)cc3c(=O)c(C(=O)O)cn(CCF)c3c2F)CC1 [Fleroxacin]	0.982 ± 0.046	0.977 ± 0.051
Clc1ccc(CCC(Cn2ccnc2)Sc2c(Cl)cccc2Cl)cc1 (centres undefined) [Butoconazole nitrate]	0.839 ± 0.015	0.801 ± 0.028
C#CCN(C)CCCOc1ccc(Cl)cc1Cl [Clorgyline hydrochloride]	1.11 ± 0.063	1.019 ± 0.0054
Cc1ccc(S(=O)(=O)NC(=O)NN2CC3CCCC3C2)cc1 (centres undefined) [Gliclazide]	1.04 ± 0.049	0.979 ± 0.091
COc1cc([C@@H]2c3cc4c(cc3[C@@H](O[C@@H]3O[C@@H]5CO[C@@H](C)O[C@H]5[C@H](O)[C@H]3O)[C@H]3COC(=O)[C@H]23)OCO4)cc(OC)c1O [Etoposide]	0.155 ± 0.0057	0.133 ± 0.017
O=C1CN2Cc3c(ccc(Cl)c3Cl)N=C2N1 [Anagrelide]	1.01 ± 0.077	1.03 ± 0.054
Cc1cn([C@H]2C=C[C@@H](CO)O2)c(=O)[nH]c1=O [Stavudine]	1.05 ± 0.077	1.23 ± 0.35
CN1CCCC(CC2c3ccccc3Sc3ccccc32)C1 (centres undefined) [Metixene hydrochloride]	0.57 ± 0.02	0.69 ± 0.052
Nc1nc(=O)c2c([nH]1)NC[C@@H](CNc1ccc(C(=O)N[C@@H](CCC(=O)O)C(=O)O)cc1)N2C=O [Folinic acid calcium salt]	1.05 ± 0.036	1.11 ± 0.06
CC(=O)NC[C@H]1CN(c2ccc(N3CCOCC3)c(F)c2)C(=O)O1 [Linezolid]	1.04 ± 0.039	0.972 ± 0.047
COc1ccccc1OCC(O)CN1CCN(CC(=O)Nc2c(C)cccc2C)CC1 (centres undefined) [Ranolazine]	1.04 ± 0.054	0.967 ± 0.086
O=C(CCCCCCC(=O)Nc1ccccc1)NO [Vorinostat]	0.14 ± 0.012	0.168 ± 0.012
CO[C@H]1/C=C/O[C@@]2(C)Oc3c(C)c(O)c4c(O)c(c5c(nc6cc(C)ccn65)c4c3C2=O)NC(=O)/C(C)=C\C=C\[C@H](C)[C@H](O)[C@@H](C)[C@@H](O)[C@@H](C)[C@H](OC(C)=O)[C@@H]1C [Rifaximin]	0.964 ± 0.023	0.928 ± 0.017
CCOC(=O)OC(C)OC1=C(C(=O)Nc2ccccn2)N(C)S(=O)(=O)c2ccccc21 (centres undefined) [Ampiroxicam]	1.03 ± 0.055	1.02 ± 0.041
C[C@H]1NC(=O)NC1=O [Methylhydantoin-5-(D)]	0.968 ± 0.032	0.954 ± 0.077
Clc1ccc(COC(Cn2ccnc2)c2ccc(Cl)cc2Cl)cc1 (centres undefined) [Econazole nitrate]	0.938 ± 0.028	0.98 ± 0.023
Clc1ccccc1CN1CCc2sccc2C1 [Ticlopidine hydrochloride]	1.1 ± 0.032	1.08 ± 0.064
Nc1c2c(nc3ccccc13)CCCC2 [Tacrine hydrochloride]	0.984 ± 0.031	1.1 ± 0.049
CC(C)(C)C(=O)OCOC(=O)[C@@H]1N2C(=O)[C@@H](/N=C/N3CCCCCC3)[C@H]2SC1(C)C [Pivmecillinam hydrochloride]	0.959 ± 0.056	1.01 ± 0.039

From the supplement of paper PMC6609913
